Assay outcomes (PubChem BioAssay)
Menin-MLL TR inh – qHTS Assay for Inhibitors Targeting the Menin-MLL Interaction in MLL Related Leukemias: Competition With Texas Red Labeled MLL-derived Mutant Peptide. AID 1768, 2009. hit rate 0.23% among 270,000. O00255. Menin + Texas Red MLL mutant peptide, fluorescence polarization. Potency, µM (titrated, usually from 61.6 µM), for inactives: at the top dose FP activity change, negative = inhibition, usual class: inhibitors; active means well fitted inhibition curve with a large enough effect in the polarisation, with a control signal flat, not every such curve was filed as active; inconclusive means small, poorly fitted or top-dose-only effect, or effect the other way, or a change in a side signal; inactive means no such curve, though single readings can be large or run the other way; the % refers to the polarisation; further: potency means the concentration at half of the fitted maximal effect; % of control where 0% means no effect
KCNH2 3.1 block – qHTS for Inhibitors of KCHN2 3.1: Mutant qHTS; U2OS KCNH2 3.1, thallium flux FluxOr; active compounds read low; hit rate 0.95% among 340,000; Potassium voltage-gated channel subfamily H member 2, brain isoform KCNH2 3.1 (human); activity change, % (tested at about 1.8 µM);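 active means maximum activity change below -70%; inconclusive means maximum activity change from -70% to -50%; inactive means maximum activity change above -50%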;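 further: thallium influx rate constant from kinetic fluorescence after stimulation buffer; on the % scale 0 is the no-effect control and ±100 the full control effect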
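Measured as rate of thallium-driven FluxOr signal in transduced U2OS cells carrying the 3.1 channel, read kinetically for 2 min upon stimulation; values are rate constants scaled to DMSO control wells.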
hERG WT inh – qHTS for Inhibitors of KCHN2 3.1: Wildtype qHTS. Voltage-gated inwardly rectifying potassium channel KCNH2 (Homo sapiens), Q12809. hit rate 0.37% among 340,000. activity change, % at 1.84 µM. U2OS, BacMam KCNH2, thallium flux FluxOr; active compounds read low;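 active means maximum activity change below -70%; inconclusive means maximum activity change between -70% and -50%; inactive means maximum activity change above -50%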; further: on the % scale 0 is the no-effect control and ±100 the full control effect
Target sequence (Q12809 whole entry, looked up): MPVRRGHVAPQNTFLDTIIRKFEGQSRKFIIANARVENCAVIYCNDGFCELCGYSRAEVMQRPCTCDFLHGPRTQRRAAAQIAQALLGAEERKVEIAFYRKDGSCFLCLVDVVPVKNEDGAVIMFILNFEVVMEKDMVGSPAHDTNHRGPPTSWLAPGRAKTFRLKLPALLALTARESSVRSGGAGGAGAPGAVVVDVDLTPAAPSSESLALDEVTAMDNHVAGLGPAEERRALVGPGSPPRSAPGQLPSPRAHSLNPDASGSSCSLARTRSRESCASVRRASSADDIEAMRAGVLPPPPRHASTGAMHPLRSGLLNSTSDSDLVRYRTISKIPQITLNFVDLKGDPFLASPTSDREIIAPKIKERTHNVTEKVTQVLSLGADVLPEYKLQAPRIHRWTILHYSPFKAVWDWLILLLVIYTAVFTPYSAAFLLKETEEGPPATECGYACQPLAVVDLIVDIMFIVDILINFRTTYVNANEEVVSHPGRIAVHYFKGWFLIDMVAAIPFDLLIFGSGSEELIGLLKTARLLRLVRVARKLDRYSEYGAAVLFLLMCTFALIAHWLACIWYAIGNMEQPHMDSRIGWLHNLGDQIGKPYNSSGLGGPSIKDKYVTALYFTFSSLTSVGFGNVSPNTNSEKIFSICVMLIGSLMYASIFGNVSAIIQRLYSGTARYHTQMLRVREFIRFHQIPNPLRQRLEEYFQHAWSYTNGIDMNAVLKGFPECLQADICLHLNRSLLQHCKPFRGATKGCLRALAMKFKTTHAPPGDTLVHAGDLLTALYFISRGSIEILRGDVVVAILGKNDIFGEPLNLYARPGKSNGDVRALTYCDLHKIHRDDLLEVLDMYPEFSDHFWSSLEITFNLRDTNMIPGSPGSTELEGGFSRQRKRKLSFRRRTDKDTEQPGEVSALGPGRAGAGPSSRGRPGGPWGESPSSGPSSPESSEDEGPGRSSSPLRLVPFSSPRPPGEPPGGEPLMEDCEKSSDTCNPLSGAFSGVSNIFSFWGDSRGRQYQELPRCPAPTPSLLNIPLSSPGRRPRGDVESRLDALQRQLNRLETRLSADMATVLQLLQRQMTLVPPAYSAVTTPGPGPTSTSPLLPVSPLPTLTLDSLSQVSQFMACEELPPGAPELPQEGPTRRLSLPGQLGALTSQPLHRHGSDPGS
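U2OS cells were transduced with wild-type KCNH2 virus (2.03 x 10^8 / mL) for 4 h at room temperature, then cultured overnight at 37 C. Thallium flux was read with FluxOr dye. Rate constants were normalized to DMSO controls.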
Menin-MLL FL inh – qHTS Assay for Inhibitors Targeting the Menin-MLL Interaction in MLL Related Leukemias: Competition With Fluorescein Labeled MLL-derived Peptide; Fluorescence polarization, fluorescein-MLL peptide displacement from menin; FP activity change, % at 61.4 µM; 290,000 tested, under 10 active; active means well fitted curve in the direction sought with a large enough effect in the polarisation, not every such curve was filed as active; inconclusive means small, poorly fitted or top-dose-only effect, or effect the other way, or a change in a side signal; inactive means no such curve, though single readings can be large or run the other way; the % refers to the polarisation; further: % of control where 0% means no effect
CXXC DNA block – qHTS Fluorescence Polarization Assay for Inhibitors of MLL CXXC domain - DNA interaction | Histone-lysine N-methyltransferase 2A (Homo sapiens), Q03164 | MLL-CXXC / FITC-HOXA9 DNA fluorescence polarization | Potency, µM (doses to about 115 µM), inactives show at the highest dose activity change, negative = inhibition, hits mostly inhibitors | hit rate 0.037% among 290,000 | AID 2662, 2010; active means well fitted inhibition curve with a large enough effect in the polarisation, with a control signal flat, not every such curve was filed as active; inconclusive means small, poorly fitted or top-dose-only effect, or effect the other way, or a change in a side signal; inactive means no such curve, though single readings can be large or run the other way; the % refers to the polarisation; further: potency means the concentration at half of the fitted maximal effect
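Fluorescence polarization: 7 uM MLL-CXXC (stock) preincubated 5 min with compounds, then 50 nM fluorescein-HOX-A9 DNA (stock) added; 30 min ambient. Buffer 50 mM Tris-HCl pH 7.5, 50 mM NaCl, 1 mM DTT, 0.05% BSA.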
MLL CXXC Fl – qHTS Fluorescence Polarization (FP) Assay for Inhibitors of MLL CXXC domain - DNA interaction: Fluorescein FP. shares compounds with CXXC DNA block. MLL CXXC-DNA binding, fluorescein FP. Potency, µM (series often up to 345 µM), for inactives: at the highest dose activity change, negative = inhibition, most hits filed as inhibitors. hit rate 70% among 200. AID 624160, 2012; further: potency means the concentration at half of the fitted maximal effect; nearly all actives have a fitted effect of over 80% in size
MLL CXXC FP-TR – qHTS Fluorescence Polarization (FP) Assay for Inhibitors of MLL CXXC domain - DNA interaction: Texas Red FP | shares compounds with CXXC DNA block | MLL CXXC-DNA binding, Texas Red fluorescence polarization | Potency, µM (titrated, usually from 345 µM), without a hit: at the top dose activity change, negative = inhibition, usual class: inhibitors | hit rate 40% among 200 | AID 624161, 2012; further: potency means the concentration at half of the fitted maximal effect; on the % scale 0 is the no-effect control and ±100 the full control effect; nearly all actives have a fitted effect of over 75% in size
MLL CXXC TRF – qHTS Fluorescence Polarization (FP) Assay for Inhibitors of MLL CXXC domain - DNA interaction: HTRF Assay | MLL CXXC-DNA binding, HTRF, biochemical | AID 624162, 2012 | Potency, µM (series often up to 172 µM), for the others: at the highest dose activity change, negative = inhibition, actives largely listed as inhibitors | shares compounds with CXXC DNA block | hit rate 30% among 210; further: on the % scale 0 is the no-effect control and ±100 the full control effect; nearly all actives have a fitted effect of over 80% in size
* marks the source's active call; other numbers are inactive results; ? = inconclusive; / = no result shown; [ ] = dose if it differs, or a comment. Compounds with a hit are over-represented: about 1.1% of the library has one in this group of screens. Unless noted, the call rests on the fitted dose curve; in most records, active means well fitted inhibition curve with a large enough effect; inconclusive means small, poorly fitted or top-dose-only effect; inactive means no such curve, though single readings can be large or run the other way.

SMILES | Menin-MLL TR inh | KCNH2 3.1 block | hERG WT inh | Menin-MLL FL inh | CXXC DNA block | MLL CXXC Fl | MLL CXXC FP-TR | MLL CXXC TRF
C/C=C1\COC(C(=O)NCc2ccccn2)(C(F)(F)F)C=C1C=C(C)C (stereo not drawn) | -12% | / | / | -10 | / | / | / | /
CC1(C)OC(=O)C(=Cc2ccc(-c3ccc(Cl)c(C(=O)O)c3)o2)C(=O)O1 | 24% | -4 | -9 | 9 | 28µM* | 16µM* | 56µM* | 39µM*
COC(=O)C1(C(=O)OC)C[C@@H]2CON=C2[C@H]1c1ccccc1 | 1% | / | / | -1 | / | / | / | /
C[C@@H]1CN([C@H](C)CO)C(=O)c2cc(Br)cnc2O[C@H]1CN(C)Cc1ccccc1 | / | -19 | 10 | / | / | / | / | /
CC1=NN(c2ccc(Cl)c(C(=O)O)c2)C(=O)/C1=C\c1ccc(-c2ccc(C(=O)O)cc2)o1 | ? | -5 | -17 | 2 | ? | 28µM* | 12% | -58%
Cc1cc(C)cc(Nc2ccc3nonc3c2[N+](=O)[O-])c1 | / | -1 | -2 | / | / | / | / | /
Cc1ccc2c(c1)N(CC(=O)NCCC1=CCCCC1)C(=O)c1cccnc1O2 | -16% | -7 | -6 | -6 | / | / | / | /
CCCCS(=O)(=O)N1CCc2nc(-c3ccc(OC)cc3C)c3c(c2C1)CO[C@@H](c1ccccc1)C3 | -3%[11.7 µM] | / | / | 7[11.7 µM] | / | / | / | /
Cc1ccc(Cn2nnnc2CN2CCC(c3nc4ccc(Cl)cc4[nH]3)CC2)cc1 | 1% | -88* | -2 | 3 | 6% | / | / | /
O=[N+]([O-])c1ccc(C2=NN(c3ccccc3)C(c3ccco3)C2)cc1 (stereo not drawn) | / | ? | ? | ? | 27% | / | / | /
CCC1CN2CCC1CC2[C@@H](NC(=S)Nc1cc(C(F)(F)F)cc(C(F)(F)F)c1)c1cccc2ccc(OC)cc12 (stereo partly drawn) | 3% | / | / | 0 | / | / | / | /
CC1=NOC(=O)/C1=C\c1ccc(-c2ccc(Cl)c(C(=O)O)c2)o1 | 39% | 0 | -6 | 19 | ? | 20µM* | 89µM* | 49µM*
CC(C)c1nnc(NC(=O)c2cc3cc(Br)ccc3oc2=O)s1 | / | -3 | 1 | 4 | ? | 8% | -6% | 34%
COc1cc(/C=C2/C(=O)NN(c3ccc(C)c(Cl)c3)C2=O)cc([N+](=O)[O-])c1O | ? | 16 | -2 | 1 | ? | 80µM* | 113µM* | 33%
O=C1NN(c2ccccc2)C(=O)/C1=C/c1ccc(-c2ccc(C(=O)O)cc2)o1 | ? | 0 | 9 | 22 | 32µM* | 89µM* | 142µM* | ?
N#CC(C#N)=C1C=C2C=C(N3CCCCCC3)CCC2CC1 (stereo not drawn) | ? | -45 | / | ? | ? | 0.45µM* | 71µM* | 217%
COc1ccc(C(=O)N2CCN(c3ccc(NC(=O)Cc4ccccc4)cc3)CC2)cc1 | / | -83* | -25 | / | 37% | / | / | /
COc1ccc(CCN(C)Cc2ccc(OCc3ccccc3)c(OC)c2)cc1OC | -19% | -79* | 14 | 2 | 18% | / | / | /
COc1cc(C=C2C(=O)c3ccccc3C2=O)cc(OC)c1OC | 14% | -3 | -1 | ? | 35µM* | 45µM* | 142µM* | 97µM*
CC1(C)CC(=O)C(C(C2=C(O)CC(C)(C)CC2=O)c2ccc(O)c([N+](=O)[O-])c2)=C(O)C1 | 10% | 17 | -5 | -2 | 28µM* | 18µM* | 63µM* | 7.7µM*
O=C(O)CCN1C(=O)/C(=C\c2cccc(OCC(=O)Nc3ccc(Cl)cc3)c2)SC1=S | / | -9 | -8 | 14 | ? | ? | 142µM* | -61%
Cc1ccc(-c2nc(CS(=O)(=O)CC(=O)NC3CCCCCC3)c(C)o2)cc1 | ? | -2 | 4 | -1 | -6% | / | / | /
COc1cc(C=C2C(=O)c3ccccc3C2=O)ccc1O | / | 19 | -6 | 13 | ? | 28µM* | ? | 51%
Cc1nc(N=Nc2cc(S(=O)(=O)O)c3cc([N+](=O)[O-])cc(S(=O)(=O)O)c3c2)c(COP(=O)(O)O)c(C=O)c1O | ? | / | / | 3 | 32µM* | 18µM* | 36µM* | 15µM*
Cc1cc(-c2ccc(N=Nc3c(S(=O)(=O)O)cc4cc(S(=O)(=O)O)cc(N)c4c3O)c(C)c2)ccc1N=Nc1c(S(=O)(=O)O)cc2cc(S(=O)(=O)O)cc(N)c2c1O | ? | / | / | ? | 25µM* | 5.6µM* | 7.1µM* | 1.5µM*
O=c1c2cn[nH]c2nc(SCc2c(F)cccc2F)n1-c1ccc(Cl)cc1 | -5% | 4 | -230* | -2 | 12% | / | / | /
Cc1cccc2nc(Cn3c(=O)n(CCC(=O)NCc4ccco4)c(=O)c4ccccc43)cc(=O)n12 | / | 2 | 3 | / | / | / | / | /
O=C(Nc1cccc(S(=O)(=O)N2CCCC2)c1)c1ccc2c(c1)OCO2 | -2% | 0 | -1 | 1 | -4% | / | / | /
C[C@H](CO)N1C[C@H](C)[C@@H](CN(C)Cc2ccncc2)OCc2cnnn2CCCC1=O | / | 12 | 8 | / | / | / | / | /
Cc1ccc(NC(=O)CSc2nc3ccccc3c(=O)n2Cc2cccs2)cc1 | -3% | -73* | 15 | 3 | 1% | / | / | /
